From the supplement of paper PMC4022240
± gives the standard deviation.

T1: HaloTag-ATRX ADD domain (163-292)
T1 chain: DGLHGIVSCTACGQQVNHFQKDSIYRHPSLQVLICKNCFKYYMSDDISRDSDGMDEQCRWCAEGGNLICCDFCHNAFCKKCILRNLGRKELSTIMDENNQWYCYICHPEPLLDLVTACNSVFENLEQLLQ


Target: T1, HaloTag-ATRX ADD domain (163-292)
Experiment: peptide microarray binding signal (635 nm), min-max normalized on array (fraction of array maximum); higher = stronger binding
Settings: peptide region: Unmod H2B variant; binder concentration: 50 nM
Procedure, shortened: (§1)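 Histone 13-mer peptide–cellulose conjugates were printed in triplicate on nitrocellulose with a Cy3 tracer, then blocked overnight at 4°C. Arrays were probed for 1 h at 4°C with biotin-labelled HaloTag reader fusions (10 nM to 1 μM) plus streptavidin-Alexa Fluor 647, or with rabbit histone antibodies (1:10,000 to 1:2,000) plus anti-rabbit Alexa 647. An Axon GenePix 4000B scanned 635 nm for signal and 532 nm for misprints. Binding signal is the triplicate-spot mean intensity, min-max scaled per library.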

Binder | peptide microarray binding signal
PKKGSKKAVTKAQ [Unmod H2B variant P K K G S K K A V T K A Q] | 0.00561 ± 0.00027
PEPTKSAPAPKKG [Unmod H2B variant P E P T K S A P A P K K G] | 0.006019 ± 5.5e-05
APKKGSKKAVTKA [Unmod H2B variant A P K K G S K K A V T K A] | 0.00705 ± 0.00011
PEPAKSAPAPKKG [Unmod H2B variant P E P A K S A P A P K K G] | 0.00404 ± 8.4e-05
ISKKGFKKAVVKT [Unmod H2B variant I S K K G F K K A V V K T] | 0.00683 ± 0.00024
VPKKGSKKAINKA [Unmod H2B variant V P K K G S K K A I N K A] | 0.00639 ± 0.00069
PELAKSAPAPKKG [Unmod H2B variant P E L A K S A P A P K K G] | 0.00618 ± 0.00062
PDPAKSAPAPKKG [Unmod H2B variant P D P A K S A P A P K K G] | 0.0068 ± 0.00035
PEPVKSAPVPKKG [Unmod H2B variant P E P V K S A P V P K K G] | 0.007868 ± 4.2e-05
APKKGSKKAITKA [Unmod H2B variant A P K K G S K K A I T K A] | 0.00592 ± 0.00021

Same assay, conditions: peptide region: Unmod H2B variant; binder concentration: 500 nM

Binder | peptide microarray binding signal
PKKGSKKAVTKAQ [Unmod H2B variant P K K G S K K A V T K A Q] | 0.008048 ± 4.3e-05
PEPTKSAPAPKKG [Unmod H2B variant P E P T K S A P A P K K G] | 0.0126 ± 0.00066
APKKGSKKAVTKA [Unmod H2B variant A P K K G S K K A V T K A] | 0.00729 ± 0.00014
PEPAKSAPAPKKG [Unmod H2B variant P E P A K S A P A P K K G] | 0.00971 ± 0.00016
ISKKGFKKAVVKT [Unmod H2B variant I S K K G F K K A V V K T] | 0.0118 ± 0.00025
VPKKGSKKAINKA [Unmod H2B variant V P K K G S K K A I N K A] | 0.0081 ± 0.00015
PELAKSAPAPKKG [Unmod H2B variant P E L A K S A P A P K K G] | 0.0121 ± 0.001
PDPAKSAPAPKKG [Unmod H2B variant P D P A K S A P A P K K G] | 0.00538 ± 0.00012
PEPVKSAPVPKKG [Unmod H2B variant P E P V K S A P V P K K G] | 0.0166 ± 0.00043
APKKGSKKAITKA [Unmod H2B variant A P K K G S K K A I T K A] | 0.00971 ± 0.00064

Target: HaloTag-ING2 PHD (mouse Ing2 200-280)
Experiment: as above
Settings: peptide region: Unmod H2B variant; binder concentration: 10 nM
Procedure, shortened: as §1

Binder | peptide microarray binding signal
PKKGSKKAVTKAQ [Unmod H2B variant P K K G S K K A V T K A Q] | 0.00275 ± 0.00016
PEPTKSAPAPKKG [Unmod H2B variant P E P T K S A P A P K K G] | 0.0173 ± 0.011
APKKGSKKAVTKA [Unmod H2B variant A P K K G S K K A V T K A] | 0.00185 ± 1.9e-05
PEPAKSAPAPKKG [Unmod H2B variant P E P A K S A P A P K K G] | 0.00346 ± 6.5e-05
ISKKGFKKAVVKT [Unmod H2B variant I S K K G F K K A V V K T] | 0.00227 ± 7.3e-05
VPKKGSKKAINKA [Unmod H2B variant V P K K G S K K A I N K A] | 0.00263 ± 3.9e-05
PELAKSAPAPKKG [Unmod H2B variant P E L A K S A P A P K K G] | 0.0037 ± 8.6e-05
PDPAKSAPAPKKG [Unmod H2B variant P D P A K S A P A P K K G] | 0.00358 ± 0.00019
PEPVKSAPVPKKG [Unmod H2B variant P E P V K S A P V P K K G] | 0.00889 ± 0.00055
APKKGSKKAITKA [Unmod H2B variant A P K K G S K K A I T K A] | 0.00239 ± 4.7e-05

Same assay, conditions: peptide region: Unmod H2B variant; binder concentration: 100 nM

Binder | peptide microarray binding signal
PKKGSKKAVTKAQ [Unmod H2B variant P K K G S K K A V T K A Q] | 0.00354 ± 0.00011
PEPTKSAPAPKKG [Unmod H2B variant P E P T K S A P A P K K G] | 0.0103 ± 0.0017
APKKGSKKAVTKA [Unmod H2B variant A P K K G S K K A V T K A] | 0.00446 ± 0.00013
PEPAKSAPAPKKG [Unmod H2B variant P E P A K S A P A P K K G] | 0.00369 ± 5.6e-05
ISKKGFKKAVVKT [Unmod H2B variant I S K K G F K K A V V K T] | 0.00602 ± 0.00021
VPKKGSKKAINKA [Unmod H2B variant V P K K G S K K A I N K A] | 0.0056 ± 0.00078
PELAKSAPAPKKG [Unmod H2B variant P E L A K S A P A P K K G] | 0.0085 ± 0.0029
PDPAKSAPAPKKG [Unmod H2B variant P D P A K S A P A P K K G] | 0.004039 ± 3.4e-05
PEPVKSAPVPKKG [Unmod H2B variant P E P V K S A P V P K K G] | 0.0274 ± 0.0037
APKKGSKKAITKA [Unmod H2B variant A P K K G S K K A I T K A] | 0.00248 ± 6.3e-05

Target: anti-H3K4me3 antibody ab8580
Experiment: as above
Settings: peptide region: Unmod H2B variant; binder concentration: 1:2,000 dilution
Procedure, shortened: as §1

Binder | peptide microarray binding signal
PKKGSKKAVTKAQ [Unmod H2B variant P K K G S K K A V T K A Q] | 0.000378 ± 7.7e-06
PEPTKSAPAPKKG [Unmod H2B variant P E P T K S A P A P K K G] | 0.001 ± 0.0001
APKKGSKKAVTKA [Unmod H2B variant A P K K G S K K A V T K A] | 0.000529 ± 1.4e-05
PEPAKSAPAPKKG [Unmod H2B variant P E P A K S A P A P K K G] | 0.000359 ± 3.7e-06
ISKKGFKKAVVKT [Unmod H2B variant I S K K G F K K A V V K T] | 0.00051 ± 8.6e-06
VPKKGSKKAINKA [Unmod H2B variant V P K K G S K K A I N K A] | 0.000529 ± 4.2e-05
PELAKSAPAPKKG [Unmod H2B variant P E L A K S A P A P K K G] | 0.0013 ± 0.00034
PDPAKSAPAPKKG [Unmod H2B variant P D P A K S A P A P K K G] | 0.000868 ± 7.8e-05
PEPVKSAPVPKKG [Unmod H2B variant P E P V K S A P V P K K G] | 0.00279 ± 0.00019
APKKGSKKAITKA [Unmod H2B variant A P K K G S K K A I T K A] | 0.000264 ± 2.8e-06

Same assay, conditions: peptide region: Unmod H2B variant; binder concentration: 1:10,000 dilution

Binder | peptide microarray binding signal
PKKGSKKAVTKAQ [Unmod H2B variant P K K G S K K A V T K A Q] | 0.000628 ± 6.7e-06
PEPTKSAPAPKKG [Unmod H2B variant P E P T K S A P A P K K G] | 0.00205 ± 0.00015
APKKGSKKAVTKA [Unmod H2B variant A P K K G S K K A V T K A] | 0.000571 ± 1.1e-05
PEPAKSAPAPKKG [Unmod H2B variant P E P A K S A P A P K K G] | 0.00097 ± 2e-05
ISKKGFKKAVVKT [Unmod H2B variant I S K K G F K K A V V K T] | 0.000685 ± 7.2e-06
VPKKGSKKAINKA [Unmod H2B variant V P K K G S K K A I N K A] | 0.000856 ± 8.9e-06
PELAKSAPAPKKG [Unmod H2B variant P E L A K S A P A P K K G] | 0.0028 ± 0.00029
PDPAKSAPAPKKG [Unmod H2B variant P D P A K S A P A P K K G] | 0.00097 ± 9.9e-06
PEPVKSAPVPKKG [Unmod H2B variant P E P V K S A P V P K K G] | 0.00251 ± 0.00026
APKKGSKKAITKA [Unmod H2B variant A P K K G S K K A I T K A] | 0.00114 ± 3e-05

Target: anti-H3K9me3 antibody ab8898
Experiment: as above
Settings: peptide region: Unmod H2B variant; binder concentration: 1:2,000 dilution
Procedure, shortened: as §1

Binder | peptide microarray binding signal
PKKGSKKAVTKAQ [Unmod H2B variant P K K G S K K A V T K A Q] | 0.000196 ± 2.1e-06
PEPTKSAPAPKKG [Unmod H2B variant P E P T K S A P A P K K G] | 0.000649 ± 1.2e-05
APKKGSKKAVTKA [Unmod H2B variant A P K K G S K K A V T K A] | 0.000211 ± 2.2e-06
PEPAKSAPAPKKG [Unmod H2B variant P E P A K S A P A P K K G] | 0.000408
ISKKGFKKAVVKT [Unmod H2B variant I S K K G F K K A V V K T] | 0.000257 ± 2.7e-06
VPKKGSKKAINKA [Unmod H2B variant V P K K G S K K A I N K A] | 0.000196 ± 2.1e-06
PELAKSAPAPKKG [Unmod H2B variant P E L A K S A P A P K K G] | 0.000951 ± 7.1e-05
PDPAKSAPAPKKG [Unmod H2B variant P D P A K S A P A P K K G] | 0.000453
PEPVKSAPVPKKG [Unmod H2B variant P E P V K S A P V P K K G] | 0.000997 ± 6.3e-05
APKKGSKKAITKA [Unmod H2B variant A P K K G S K K A I T K A] | 0.000302 ± 3.1e-06

Same assay, conditions: peptide region: Unmod H2B variant; binder concentration: 1:10,000 dilution

Binder | peptide microarray binding signal
PKKGSKKAVTKAQ [Unmod H2B variant P K K G S K K A V T K A Q] | 0.000577 ± 6.2e-06
PEPTKSAPAPKKG [Unmod H2B variant P E P T K S A P A P K K G] | 0.00115 ± 2e-05
APKKGSKKAVTKA [Unmod H2B variant A P K K G S K K A V T K A] | 0.000461
PEPAKSAPAPKKG [Unmod H2B variant P E P A K S A P A P K K G] | 0.000346 ± 3.8e-06
ISKKGFKKAVVKT [Unmod H2B variant I S K K G F K K A V V K T] | 0.000461
VPKKGSKKAINKA [Unmod H2B variant V P K K G S K K A I N K A] | 0.000461 ± 8.7e-06
PELAKSAPAPKKG [Unmod H2B variant P E L A K S A P A P K K G] | 0.00133 ± 8.2e-05
PDPAKSAPAPKKG [Unmod H2B variant P D P A K S A P A P K K G] | 0.00075 ± 7.9e-06
PEPVKSAPVPKKG [Unmod H2B variant P E P V K S A P V P K K G] | 0.00144 ± 5.1e-05
APKKGSKKAITKA [Unmod H2B variant A P K K G S K K A I T K A] | 0.000634 ± 1.2e-05
